# From the supplement of paper PMC10037445
# Over roughly 2,900 compounds, “NF-kB SEAP reporter activity, fold change vs agonist alone” has its median near 0.99; the highest 2% begin near 2.6. What follows is part of a selection rich in the highest values, with near analogues and random picks from the rest.
# Key:
# RAW-Dual [1] = experiment: NF-kB SEAP reporter activity, fold change vs agonist alone; higher = enhanced NF-kB activity; details: library stock concentration (final ~1000-fold dilution): 10 mM
# Procedure, shortened: (§1)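 RAW-Dual macrophages were seeded in DMEM at 50,000 cells/well in 384-well plates, given 50 nL of library stock by pin tool, and given a PRR agonist 1 h later. Plates were held at 37 °C, 5% CO2 for 20 hours, after which supernatant was read for IRF by QuantiLuc luminescence and for NF-κB by QuantiBlue absorbance at 620 nm. Reporter activity is expressed as fold change over wells that received agonist alone. A well was called cytotoxic when IncuCyte confluency fell below 70% of agonist controls in both mask sets.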
# RAW-Dual [2] = experiment: NF-kB SEAP reporter activity, fold change vs agonist alone; cytotoxicity flag (confluency mask): not cytotoxic; higher = enhanced NF-kB activity
# Procedure, shortened: as §1
# RAW-Dual [3] = experiment: NF-kB SEAP reporter activity, fold change vs agonist alone; cytotoxicity flag (confluency mask): cytotoxic (confluency <70% of control); higher = enhanced NF-kB activity
# Procedure, shortened: as §1
# [4] = cytotoxicity flag (confluency mask): not cytotoxic, agonist: Imiquimod (TLR7) […]
# [5] = cytotoxicity flag (confluency mask): not cytotoxic, agonist: MPLA (TLR4) […]
# [6] = agonist: ODN 1826 (TLR9) 0.5 ug/mL
# [7] = agonist: Pam2CSK4 (TLR2/6) 0.1 ug/mL
# [8] = agonist: Pam3CSK4 (TLR2/1) 0.1 ug/mL
structure (smiles),measurement,setting,value
CCOc1cc(=O)[nH]cc1-c1ccc(CC(=O)Nc2cc(C(C)(C)C(F)(F)F)on2)c(F)c1,NF-kB SEAP reporter activity,RAW-Dual [1]; [4],0.281
same,NF-kB SEAP reporter activity,RAW-Dual [1]; [5],0.545
CCOc1cc(=O)[nH]cc1-c1ccc(CC(=O)Nc2cc(C(C)(C)C(F)(F)F)on2)c(F)c1 (library stock concentration (final ~1000-fold dilution): 10 mM),NF-kB SEAP reporter activity,RAW-Dual [2]; agonist: LPS (TLR4) 0.1 ug/mL,0.538
same,NF-kB SEAP reporter activity,RAW-Dual [2]; [6],0.276
same,NF-kB SEAP reporter activity,RAW-Dual [2]; [7],0.163
same,NF-kB SEAP reporter activity,RAW-Dual [2]; [8],0.188
CC(C)=CCCC(C)(OC1OC(CO)C(O)C(O)C1O)C1CCC2(C)C1C(O)CC1C3(C)CCC(OC4OC(CO)C(O)C(O)C4OC4OC(CO)C(O)C(O)C4O)C(C)(C)C3CCC12C (configuration not stated),NF-kB SEAP reporter activity,RAW-Dual [1]; [4],1.01
same,NF-kB SEAP reporter activity,RAW-Dual [1]; [5],1.02
CC(C)=CCCC(C)(OC1OC(CO)C(O)C(O)C1O)C1CCC2(C)C1C(O)CC1C3(C)CCC(OC4OC(CO)C(O)C(O)C4OC4OC(CO)C(O)C(O)C4O)C(C)(C)C3CCC12C (configuration not stated) (library stock concentration (final ~1000-fold dilution): 10 mM),NF-kB SEAP reporter activity,RAW-Dual [2]; agonist: LPS (TLR4) 0.1 ug/mL,0.838
same,NF-kB SEAP reporter activity,RAW-Dual [2]; [6],1.11
same,NF-kB SEAP reporter activity,RAW-Dual [2]; [7],0.899
same,NF-kB SEAP reporter activity,RAW-Dual [2]; [8],1.02
CCCC(Nc1nc(-c2ccc(NC(=O)NCC)c(OC)c2)ncc1C)c1cccnc1 (configuration not stated) (library stock concentration (final ~1000-fold dilution): 10 mM),NF-kB SEAP reporter activity,RAW-Dual [2]; agonist: LPS (TLR4) 0.1 ug/mL,5.93
same,NF-kB SEAP reporter activity,RAW-Dual [2]; [6],3.66
same,NF-kB SEAP reporter activity,RAW-Dual [2]; [7],2.2
same,NF-kB SEAP reporter activity,RAW-Dual [2]; [8],2.92
CCCC(Nc1nc(-c2ccc(NC(=O)NCC)c(OC)c2)ncc1C)c1cccnc1 (configuration not stated),NF-kB SEAP reporter activity,RAW-Dual [1]; [4],2.63
same,NF-kB SEAP reporter activity,RAW-Dual [1]; [5],2.57
O=C(/C=C/c1ccc(O)c(O)c1/C=C/c1ccc(O)c(O)c1)OC(Cc1ccc(O)c(O)c1)C(=O)O (configuration not stated),NF-kB SEAP reporter activity,RAW-Dual [1]; [4],0.405
same,NF-kB SEAP reporter activity,RAW-Dual [1]; [5],0.891
O=C(/C=C/c1ccc(O)c(O)c1/C=C/c1ccc(O)c(O)c1)OC(Cc1ccc(O)c(O)c1)C(=O)O (configuration not stated) (library stock concentration (final ~1000-fold dilution): 10 mM),NF-kB SEAP reporter activity,RAW-Dual [2]; agonist: LPS (TLR4) 0.1 ug/mL,1.09
same,NF-kB SEAP reporter activity,RAW-Dual [2]; [6],0.836
same,NF-kB SEAP reporter activity,RAW-Dual [2]; [7],0.837
same,NF-kB SEAP reporter activity,RAW-Dual [2]; [8],0.289
CCn1c2ccccc2c2cc(CNCc3ccccc3OC)ccc21.Cl (library stock concentration (final ~1000-fold dilution): 10 mM),NF-kB SEAP reporter activity,RAW-Dual [3]; agonist: LPS (TLR4) 0.1 ug/mL,1.06
same,NF-kB SEAP reporter activity,RAW-Dual [3]; [6],0.394
same,NF-kB SEAP reporter activity,RAW-Dual [3]; [7],0.659
same,NF-kB SEAP reporter activity,RAW-Dual [3]; [8],0.641
CCn1c2ccccc2c2cc(-n3nncc3-c3ccccc3)ccc21,NF-kB SEAP reporter activity,RAW-Dual [1]; [4],1.66
same,NF-kB SEAP reporter activity,RAW-Dual [1]; [5],2.14
CCn1c2ccccc2c2cc(-n3nncc3-c3ccccc3)ccc21 (library stock concentration (final ~1000-fold dilution): 10 mM),NF-kB SEAP reporter activity,RAW-Dual [2]; agonist: LPS (TLR4) 0.1 ug/mL,3.15
same,NF-kB SEAP reporter activity,RAW-Dual [2]; [6],1.82
same,NF-kB SEAP reporter activity,RAW-Dual [2]; [7],1.81
same,NF-kB SEAP reporter activity,RAW-Dual [2]; [8],2.79
CCn1c2ccccc2c2cc(CNCc3ccccc3OC)ccc21.Cl,NF-kB SEAP reporter activity,"RAW-Dual [1]; cytotoxicity flag (confluency mask): cytotoxic (confluency <70% of control), agonist: Imiquimod (TLR7) […]",1.22
same,NF-kB SEAP reporter activity,"RAW-Dual [1]; cytotoxicity flag (confluency mask): cytotoxic (confluency <70% of control), agonist: MPLA (TLR4) […]",1.37
CC(=O)N1CCN(c2ccc(NC(=O)Cc3cnc(-c4ccnc(F)c4)c(C)c3)nc2)CC1 (library stock concentration (final ~1000-fold dilution): 10 mM),NF-kB SEAP reporter activity,RAW-Dual [2]; agonist: LPS (TLR4) 0.1 ug/mL,0.956
same,NF-kB SEAP reporter activity,RAW-Dual [2]; [6],0.965
same,NF-kB SEAP reporter activity,RAW-Dual [2]; [7],0.991
same,NF-kB SEAP reporter activity,RAW-Dual [2]; [8],1.03
CC(=O)N1CCN(c2ccc(NC(=O)Cc3cnc(-c4ccnc(F)c4)c(C)c3)nc2)CC1,NF-kB SEAP reporter activity,RAW-Dual [1]; [4],0.874
same,NF-kB SEAP reporter activity,RAW-Dual [1]; [5],1
CC(/C=C/C=C(\C)C(=O)OC1OC(COC2OC(CO)C(O)C(O)C2O)C(O)C(O)C1O)=C\C=C\C=C(C)\C=C\C=C(/C)C(=O)OC1OC(COC2OC(CO)C(O)C(O)C2O)C(O)C(O)C1O (configuration not stated) (library stock concentration (final ~1000-fold dilution): 10 mM),NF-kB SEAP reporter activity,RAW-Dual [2]; agonist: LPS (TLR4) 0.1 ug/mL,1.08
same,NF-kB SEAP reporter activity,RAW-Dual [2]; [6],0.948
same,NF-kB SEAP reporter activity,RAW-Dual [2]; [7],1.16
same,NF-kB SEAP reporter activity,RAW-Dual [2]; [8],1.19
CC(/C=C/C=C(\C)C(=O)OC1OC(COC2OC(CO)C(O)C(O)C2O)C(O)C(O)C1O)=C\C=C\C=C(C)\C=C\C=C(/C)C(=O)OC1OC(COC2OC(CO)C(O)C(O)C2O)C(O)C(O)C1O (configuration not stated),NF-kB SEAP reporter activity,RAW-Dual [1]; [4],0.915
same,NF-kB SEAP reporter activity,RAW-Dual [1]; [5],1.03
CS(=O)(=O)N1CCN(Cc2cc3nc(-c4cccc5[nH]ncc45)nc(N4CCOCC4)c3s2)CC1 (library stock concentration (final ~1000-fold dilution): 10 mM),NF-kB SEAP reporter activity,RAW-Dual [2]; agonist: LPS (TLR4) 0.1 ug/mL,1.87
same,NF-kB SEAP reporter activity,RAW-Dual [2]; [6],0.247
same,NF-kB SEAP reporter activity,RAW-Dual [2]; [7],1.02
same,NF-kB SEAP reporter activity,RAW-Dual [2]; [8],0.72
O=C(CCNC(=O)c1ccc(OC(F)(F)F)cc1)NC1CCCc2ccccc21 (configuration not stated),NF-kB SEAP reporter activity,RAW-Dual [1]; [4],1.66
same,NF-kB SEAP reporter activity,RAW-Dual [1]; [5],1.13
COc1cc2c(cc1OC)CC(=O)N(CCCN(C)CC1Cc3cc(OC)c(OC)cc31)CC2.Cl (configuration not stated),NF-kB SEAP reporter activity,RAW-Dual [1]; [4],0.885
same,NF-kB SEAP reporter activity,RAW-Dual [1]; [5],0.951
Fc1ccc2[nH]ccc2c1-c1nc(N2CCOCC2)c2sc(CN3CCN(CC4CC4)CC3)cc2n1,NF-kB SEAP reporter activity,RAW-Dual [1]; [4],0.944
same,NF-kB SEAP reporter activity,RAW-Dual [1]; [5],1.25
CS(=O)(=O)N1CCN(Cc2cc3nc(-c4cccc5[nH]ncc45)nc(N4CCOCC4)c3s2)CC1,NF-kB SEAP reporter activity,RAW-Dual [1]; [4],1.77
same,NF-kB SEAP reporter activity,RAW-Dual [1]; [5],1.75
O=C(CCNC(=O)c1ccc(OC(F)(F)F)cc1)NC1CCCc2ccccc21 (configuration not stated) (library stock concentration (final ~1000-fold dilution): 10 mM),NF-kB SEAP reporter activity,RAW-Dual [2]; agonist: LPS (TLR4) 0.1 ug/mL,0.767
same,NF-kB SEAP reporter activity,RAW-Dual [2]; [6],1.33
same,NF-kB SEAP reporter activity,RAW-Dual [2]; [7],0.519
same,NF-kB SEAP reporter activity,RAW-Dual [2]; [8],0.68
Fc1ccc2[nH]ccc2c1-c1nc(N2CCOCC2)c2sc(CN3CCN(CC4CC4)CC3)cc2n1 (library stock concentration (final ~1000-fold dilution): 10 mM),NF-kB SEAP reporter activity,RAW-Dual [2]; agonist: LPS (TLR4) 0.1 ug/mL,2.9
same,NF-kB SEAP reporter activity,RAW-Dual [2]; [6],0.272
same,NF-kB SEAP reporter activity,RAW-Dual [2]; [7],1.03
same,NF-kB SEAP reporter activity,RAW-Dual [2]; [8],0.935
COc1cc2c(cc1OC)CC(=O)N(CCCN(C)CC1Cc3cc(OC)c(OC)cc31)CC2.Cl (configuration not stated) (library stock concentration (final ~1000-fold dilution): 10 mM),NF-kB SEAP reporter activity,RAW-Dual [2]; agonist: LPS (TLR4) 0.1 ug/mL,1.3
same,NF-kB SEAP reporter activity,RAW-Dual [2]; [6],0.895
same,NF-kB SEAP reporter activity,RAW-Dual [2]; [7],0.867
same,NF-kB SEAP reporter activity,RAW-Dual [2]; [8],1.1
